# According to the supplement of paper PMC6555819:
# Tested on: FXR:RXRa (NR concentration 270 nM, RXRa partner concentration 90 nM)
# Assay: PBM binding z-score (relative to random genomic background probes); higher = stronger binding; sequences stand for … in GC…GCGATTGACAGCGTAGAATGAAGG
# Outline: (§1)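 The probes on custom Agilent 4×180K protein-binding microarrays were double-stranded, with 34-nt variable regions bearing direct-repeat seeds, single-nucleotide variants, half-site ablations and random human genomic background sequences. Incubation lasted 1 h with ligand-free nuclear receptor dimers in PBS pH 7.4, 2% milk, 0.02% Triton X-100, 1 mM DTT, 0.2 mg/mL BSA and 0.4 mg/ml salmon testes DNA. Antibodies against each partner (one per run) detected bound dimers, and fluorescence scans were regression-normalized. Binding z-scores take the random background probes as reference.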
row,Sequence,PBM binding z-score
1,TCTCGGAGGACACGAAAGTCAGAGCTTTCCAGAG,0.434
2,TCAGACAGGTGAAGTTAACTCAGGTACGCAGTCG,0.865
3,CCTAGTTGATCAGGAGGTCACACACCGGATATGA,3.48
4,ACAGATAGGTGATGAAGGTAACTCAGGCTATCAT,-0.192
5,GTTATTAGTTGAAAGGGCAACCGAATGATTCTCG,1.4
6,AATACAGGGTCACTAGGGCAGAGTAGGTACGAAT,6.65
7,GATACAGGGTCAAGTCCAGAGTACGCGTATTGAT,7.3
8,CGTCAAAGTCCAACTAAGGTAACGTAAAGCACGC,0.904
9,CTCGAAAGGTCGGTTGAGATGAGTATACGGATAA,1.6
10,CCGACTGGTGCATAAGGTTACCATAAGCCAGCCC,0.236
11,TCTTGTAGATCAATAGAGGTTAAGATAGTGCGCT,1.04
12,ACTAGCAGGCCAAGTTTGGCTCACTCAAACAAAG,-0.477
13,ATAATGAGGTTATTAAGATCAGGGAATTGCGGTC,1.9
14,TCTTGTAGATCAATAGAGGTTATGAAAGTGCGCT,0.99
15,ATCACTAGGTAAAGTTCAGTGAAAGATCGATAGA,0.984
16,CGAACGAGGGCATGAGTTCATAGCAAATGCCGAT,2.26
17,CCTTACGGGTCACGAGGGTATAGCACGACGAGCG,6.44
18,CCGACTGGGGCAAGGTTACCATTACGCACAGCCA,0.0277
19,TTACCAAGGTGAAAGGTCGTGGATGCACGCCTTG,3.68
20,CCAGACATGTGAGAAGGTAACTCAGCCTCGATTA,-0.141

row,Sequence,PBM binding z-score
1,TCTATTAGTTGAAGGGCAATCGACGAGTCCGTTT,0.797
2,ATCGAAAGGTCGTGAGGTGAGTATACAGAAAGGC,5.57
3,TGTCAAAGTTCAAAGGTAATGTAAGTATCCACAC,7.19
4,ATCGAGAGGTCGACGAGGTGAGTATACACCGTTT,3
5,TAGCCTAGGTCAGATCGGCCCAGTATACGCTATA,1.44
6,GGAACGAGGGCAAGCTGATAGCAGAGTTTGATGG,0.351
7,CCTATTAGTTGACCATAAGTGCAACCGAAGCTCG,0.669
8,CCTAGTTGGTCAAGGTCACAGACGCTATAGGTAC,4.56
9,ATTAGTTGGTCAGCTGAGGTCACACACAATTCGG,3.77
10,AGAACGAGGGCACGCTGAGTTGATCGCAGAGTAG,0.98
11,CCGAGTAGGTTATCGGGCATTCAGGCAACGGTGA,0.12
12,TCTAGTTGGTCAAAGGTCGCACACTCGAAATGCG,2.96
13,TCTGCTAGGTCAACGATGGTCAGCTGATCTGCTA,3.18
14,CGAACTAGGTCATTGACATGACAGTGAATAGTAA,5.2
15,ATCTCTAGGTAAAGATAGCTCAGTGAATGCAAAT,-0.126
16,TCTTGTGGATCAACAGGAGGTTAAGAAAGATCGA,0.0119
17,TGAATGAGGTTAAAGATGAGGGAACGTGGCGTCG,2.79
18,TGAATGAGGTTAAAGATCAGCGAACGTGGCGTCG,2.99
19,CCAGTCAGGTGAGAAGGTAACTCAGCCTCGATTA,0.104
20,TCTTGTAGATCAATAGAGGTTACGAAAGTGCGCT,1.11

# Tested on: LXRa:RXRa (NR concentration 270 nM, RXRa partner concentration 90 nM)
# Assay: as above
# Outline: as §1
row,Sequence,PBM binding z-score
1,TCTCGGAGGACACGAAAGTCAGAGCTTTCCAGAG,-0.603
2,TCAGACAGGTGAAGTTAACTCAGGTACGCAGTCG,0.967
3,CCTAGTTGATCAGGAGGTCACACACCGGATATGA,3.95
4,ACAGATAGGTGATGAAGGTAACTCAGGCTATCAT,-0.132
5,GTTATTAGTTGAAAGGGCAACCGAATGATTCTCG,1.73
6,AATACAGGGTCACTAGGGCAGAGTAGGTACGAAT,5.17
7,GATACAGGGTCAAGTCCAGAGTACGCGTATTGAT,4.84
8,CGTCAAAGTCCAACTAAGGTAACGTAAAGCACGC,0.0247
9,CTCGAAAGGTCGGTTGAGATGAGTATACGGATAA,1.27
10,CCGACTGGTGCATAAGGTTACCATAAGCCAGCCC,1.78
11,TCTTGTAGATCAATAGAGGTTAAGATAGTGCGCT,3.81
12,ACTAGCAGGCCAAGTTTGGCTCACTCAAACAAAG,-0.516
13,ATAATGAGGTTATTAAGATCAGGGAATTGCGGTC,2.12
14,TCTTGTAGATCAATAGAGGTTATGAAAGTGCGCT,3.56
15,ATCACTAGGTAAAGTTCAGTGAAAGATCGATAGA,1.7
16,CGAACGAGGGCATGAGTTCATAGCAAATGCCGAT,2.23
17,CCTTACGGGTCACGAGGGTATAGCACGACGAGCG,4.54
18,CCGACTGGGGCAAGGTTACCATTACGCACAGCCA,0.227
19,TTACCAAGGTGAAAGGTCGTGGATGCACGCCTTG,3.62
20,CCAGACATGTGAGAAGGTAACTCAGCCTCGATTA,0.0863

row,Sequence,PBM binding z-score
1,TCTATTAGTTGAAGGGCAATCGACGAGTCCGTTT,0.889
2,ATCGAAAGGTCGTGAGGTGAGTATACAGAAAGGC,4.25
3,TGTCAAAGTTCAAAGGTAATGTAAGTATCCACAC,6.2
4,ATCGAGAGGTCGACGAGGTGAGTATACACCGTTT,2.28
5,TAGCCTAGGTCAGATCGGCCCAGTATACGCTATA,1.09
6,GGAACGAGGGCAAGCTGATAGCAGAGTTTGATGG,0.065
7,CCTATTAGTTGACCATAAGTGCAACCGAAGCTCG,0.833
8,CCTAGTTGGTCAAGGTCACAGACGCTATAGGTAC,3.92
9,ATTAGTTGGTCAGCTGAGGTCACACACAATTCGG,3.68
10,AGAACGAGGGCACGCTGAGTTGATCGCAGAGTAG,0.604
11,CCGAGTAGGTTATCGGGCATTCAGGCAACGGTGA,0.322
12,TCTAGTTGGTCAAAGGTCGCACACTCGAAATGCG,2.82
13,TCTGCTAGGTCAACGATGGTCAGCTGATCTGCTA,2.66
14,CGAACTAGGTCATTGACATGACAGTGAATAGTAA,3.24
15,ATCTCTAGGTAAAGATAGCTCAGTGAATGCAAAT,-0.286
16,TCTTGTGGATCAACAGGAGGTTAAGAAAGATCGA,1.31
17,TGAATGAGGTTAAAGATGAGGGAACGTGGCGTCG,2.16
18,TGAATGAGGTTAAAGATCAGCGAACGTGGCGTCG,2.46
19,CCAGTCAGGTGAGAAGGTAACTCAGCCTCGATTA,0.00917
20,TCTTGTAGATCAATAGAGGTTACGAAAGTGCGCT,3.47
